Data: PubChem BioAssay AID1063 (University of Pittsburgh Molecular Library Screening Center, 2008)
About 18,000 (9%) of roughly 200,000 compounds were called active. The entries come from a sample that favours actives as a whole. Values without a mark were called inactive. Cut-off read from the data, not from the text of the source: active = inhibition above about 50%; inactive = the rest.

Test: Leishmania major promastigote growth inhibition, primary screen (AID 1063);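 note: promastigotes grown with compound for 44 hours at 28 °C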
Details: Leishmania major promastigotes, resazurin fluorescence viability; at 10 µM; active compounds read high

SMILES	inhibition
CC(C)(CNC(=O)c1ccc(Cl)c(S(=O)(=O)N2CCc3ccccc3C2)c1)N1CCOCC1	50.3% (active)
CN(Cc1nc2ccccc2c(=O)[nH]1)Cc1cc(=O)oc2ccc3ccccc3c12	14.2%
OC(c1nnc(-c2ccccc2)o1)c1cccs1 (stereo not given)	0.18%
Cc1ccc(N(C(=O)c2ccc(CN3CCOCC3)o2)C(C(=O)NCCC(C)C)c2cccs2)c(C)c1 (stereo not given)	90.9% (active)
Cc1csc(NC(=S)Nc2cccc(Cl)c2)n1	9.23%
O=S(=O)(Nc1ccc2cn[nH]c2c1)c1ccccc1	6.15%
O=[N+]([O-])c1ccccc1OCCCCN1CCCCC1	82.4% (active)
Cc1nn(CC(=O)Nc2ccc(N(C)C)cc2)c(C)c1[N+](=O)[O-]	0.03%
O=c1cc(CO)oc(CN2CCC(Cc3ccccc3)CC2)c1O	-2.15%
CCOC(=O)c1oc2ccccc2c1NC(=O)c1cccs1	-2.52%
CC(=O)n1c(C=Nc2ccccc2)c(O)c2ccccc21	4.07%
Cc1oc(-c2ccccc2F)nc1CS(=O)(=O)CC(=O)NCCCN(C)C1CCCCC1	2.98%
CCOC(=O)Cc1ncccc1C(=O)Nc1ccc(OC(F)(F)F)cc1	-5.35%
COC(=O)C1=C(C)NC(=O)/C1=C/c1ccc(CNS(=O)(=O)c2ccc(C)cc2)o1	15.8%
CC(C)OC(=O)Cn1nc(C(F)(F)F)c2c1CCCC2	-5.66%
O=C1CSC(c2ccccc2)N1c1nc(-c2ccc(Cl)cc2Cl)cs1 (stereo not given)	-6.37%
O=C(Cc1ccc(S(=O)(=O)N2CCOCC2)s1)NCCC(c1ccccc1)c1ccccc1	98.1% (active)
COC(=O)c1nc(NC(=O)c2ccc(F)cc2)n[nH]1	-2.13%
OCCC1CN(Cc2ccc(Oc3ncccn3)cc2)CCN1CCc1ccccc1 (stereo not given)	59.6% (active)
Oc1ccc(CNc2ccccc2O)cc1	98.9% (active)
COc1ccc(-c2cn3ccsc3n2)cc1	0.76%
c1ccc(C(c2ccccc2)N2CCN(Cc3nnnn3C3CCCCC3)CC2)cc1	9.22%
Cc1cc(OCCCC(=O)NCCN2C(=O)S/C(=C\c3cccnc3)C2=O)ccc1Cl	42.1%
O=S(=O)(Nc1cc(S(=O)(=O)N2CCOCC2)ccc1N1CCCC1)c1cccs1	-3.24%

SMILES	inhibition
Cc1ccc(-n2c(C)cc(/C=C(\C#N)C(=O)NCC3CCCO3)c2C)cc1 (stereo not given)	-2.28%
Nc1nc2n(n1)C(c1ccco1)CC(c1ccc(Cl)c(Cl)c1)N2 (stereo not given)	-1.56%
CCOC(=O)N1CCN(C(c2cccnc2)c2ccc3cccnc3c2O)CC1 (stereo not given)	100% (active)
Cn1c(=O)c(=O)n(C)c2cc(S(=O)(=O)NCCc3ccccc3)ccc21	18.8%
CCC(C)(C)n1nnnc1C(c1cccs1)N1CCN(Cc2ccccc2)CC1 (stereo not given)	50.4% (active)
O=C(NCCc1ccccc1)C1CCC(Cn2c(=O)c3ccccc3n(Cc3cccnc3)c2=O)CC1 (stereo not given)	73.5% (active)
C=CCN1C(=O)C(O)(CC(=O)c2ccccn2)c2ccccc21 (stereo not given)	3.64%
CCCCc1ccc(NC(=S)NCCCN2CCOCC2)cc1	32.5%
Cc1cccc(C(=O)Nc2ccccc2C(=O)NCc2cccnc2)c1	-3.01%
Cc1ccccc1-n1nc(SCC(=O)O)sc1=S	-4.01%
Cc1ccc(N/C=C/C(=O)c2ccccc2)cc1C	66% (active)
CC(O)CNCCOc1cccc(Oc2ccccc2)c1 (stereo not given)	95.9% (active)
CCC(C)(C)c1ccc(OCC(=O)N(C)C)c(C(C)(C)CC)c1	18.1%
O=C(Nc1ccc(C(=O)O)cc1)/C(=C/c1ccc([N+](=O)[O-])cc1)NC(=O)c1ccccc1	-2.56%
Cc1ccc(NC(=O)CN(C)S(=O)(=O)c2cnc[nH]2)cc1C	-1.54%
Cc1cccc(NC(=S)N2CCC(O)CC2)c1C	-2.49%
CC1CN(/C=C/C(=O)C(F)(F)F)CC(C)O1 (stereo not given)	-1.49%
S=C(NC1CCCCC1)NN1CCOCC1	-1.39%
CCOC(=O)C1(CC2CCCCO2)CCN(Cc2nc(-c3cccs3)oc2C)CC1 (stereo not given)	19.6%
C=CCc1cccc2cc(C(=O)Nc3ccc(NC(C)=O)cc3)c(=O)oc12	-6.83%
CCOc1ccc(N2C(=O)Nc3ccccc3C2(O)C(=O)NCc2ccco2)cc1 (stereo not given)	-6.71%
COc1ccc(CCNC(=O)CSc2nc3[nH]ncc3c(=O)n2-c2cccc(C(F)(F)F)c2)cc1OC	-7.3%
COc1cc(NC(=O)CSc2nnc3ccc(-c4ccncc4)nn23)cc(OC)c1	-2.79%
N#Cc1cc([N+](=O)[O-])ccc1Oc1cccc(/C=N/NC(=O)c2ccc(Cl)cc2)c1	15.7%

SMILES	inhibition
CCOC(=O)C1=C(CC)Nc2ccccc2N=C1NC(=O)c1cccc(S(=O)(=O)N2CCCC2)c1	72% (active)
O=C(ON=C1CCN(S(=O)(=O)c2ccccc2)CC1)c1ccc(Cl)cc1	-6.64%
COc1ccc2ccccc2c1CNCc1ccccn1	52.1% (active)
Clc1ccccc1-c1cc(COc2ccc3ccccc3c2)no1	-8.15%
O=C(c1ccccc1-c1ccccc1)N1CCOCC1	1.25%
Cc1cc(C2=NNC(=Nc3ccc(S(=O)(=O)N4CCOCC4)cc3)SC2)c(C)n1CC1CCCO1 (stereo not given)	-7.5%
O=C(Cc1ccccc1)NCc1ccc(F)cc1	-4.83%
CCN(CC)S(=O)(=O)c1cccc(-c2n[nH]c(=S)n2/N=C/c2ccc(C(=O)OC)cc2)c1	27.8%
CCC(CC)c1nnc(NC(=O)c2nn(C)c(=O)c3ccccc23)s1	8.15%
O=C(CSc1nnc2ccc(-c3ccncc3)nn12)N1CCCCC1	20.4%
Cc1nnc(SC(C(=O)Nc2cc(Cl)cc(Cl)c2)c2ccccc2)[nH]c1=O (stereo not given)	-10.6%
COc1ccc(NC(=O)C(C)SCc2ccccc2)cc1 (stereo not given)	-8.12%
Cn1cc(S(=O)(=O)N2CCC(Cc3ccccc3)CC2)c(=O)n(C)c1=O	-5.82%
O=C(NNC(=S)NC1CCCCC1)c1ccccc1Cl	16.1%
COCCCNC(=O)c1ccc2c(c1)ncn2-c1ccccc1OC	-1.51%
CC(C)(C)[C@H]1C=C(C(=O)NCc2ccccc2)O[C@@H](OCc2ccc(CO)cc2)C1	20.8%
Cc1ccc(NC(=O)CN2CCC(C(N)=O)CC2)cc1[N+](=O)[O-]	-1.6%
Cc1ccc(N(C(=O)c2ccc(S(=O)(=O)N(C)C)cc2)C2C=CS(=O)(=O)C2)cc1 (stereo not given)	5.35%
Cc1ccc(C)c(-n2ccnc2SCC(N)=O)c1	-3.12%
O=C(COC(=O)c1cnc(Cl)c(Cl)c1)NCc1ccco1	-5.74%
Cc1cc(/C=C(/C#N)C(=O)Nc2ccc(Cl)cc2)c(C)n1-c1cccnc1	56.9% (active)
Cc1ccccc1-c1n[nH]c(=S)n1C	-18.2%
C#CCNC(=O)C1=C[C@@H](c2ccccc2)[C@H](CCCO)[C@@H](OCC)O1	-3.12%
C=C1c2cc(CC)ccc2NC(=O)N1c1ccc(C)cc1	12.2%

SMILES	inhibition
O=C(CCc1ccccc1)NCCc1cccs1	-9.15%
CCc1ccccc1NC(=O)CN(c1ccc(OC)cc1OC)S(=O)(=O)c1ccccc1[N+](=O)[O-]	27.7%
O=c1c2c(nc3n1CCCCC3)sc1c(O)cccc12	-1.41%
COc1ccc(NC(=O)COC(=O)c2ccncc2)c(OC)c1	-3.38%
CCc1nnc(NC(=O)CSc2nnnn2-c2cccc(C(C)=O)c2)s1	-4.47%
Cc1nn(C)c(C)c1CN(C(=O)CCc1nnc(Cc2c[nH]c3ccccc23)o1)C(C)C	-4.01%
CCOC(=O)Cc1csc(NC(=O)COc2ccc3c(C)cc(=O)oc3c2)n1	13.5%
Cc1ccc(CNC(=O)c2cccnc2Cl)cc1	0.71%
COCCN(CCOC)S(=O)(=O)c1ccc(C(=O)Nc2nc3c(s2)CCc2ccccc2-3)cc1	78.1% (active)
O=C(CC1C(=O)NCCN1CC(c1ccccc1)c1ccccc1)NCCc1cn[nH]c1 (stereo not given)	-0.14%
CN(C)S(=O)(=O)c1cccc(NC(=O)COC(=O)C2(c3ccccc3F)CCCC2)c1	28.6%
CCOC(=O)c1sc2nc(CSc3ccccc3)[nH]c(=O)c2c1C	14.1%
Nn1cnnc1N/N=C/c1cc([N+](=O)[O-])c(Cl)cc1Cl	64.3% (active)
COc1ccc(S(=O)(=O)N2CCCCCC2)cc1C(=O)OCC(=O)Nc1cc(C)on1	3.73%
Cc1cc(C)c(C(N)=O)c(Cl)n1	-12.9%
Cc1ccc(OCCCn2c(=O)oc3ccccc32)cc1	-3.5%
COc1ccc(CN2CCNC(=O)C2CC(=O)N(C)Cc2ccccn2)cc1OC (stereo not given)	0.79%
CCOc1ccc(S(=O)(=O)Nc2nccs2)cc1	-5.45%
Cc1nc([N+](=O)[O-])nn1C12CC3CC(CC(Br)(C3)C1)C2	98.2% (active)
CCOC(=O)c1cc2n(c1N)-c1ccccc1C2=O	1.96%
COc1ccc(CSc2nc(N3CCOCC3)c3c(c2C#N)CC(C)(C)OC3)cc1	66.8% (active)
O=C(Cc1cccs1)Nc1nnc(C2CC2)s1	-7.6%
O=c1cc(N2CCCCC2)c(-c2ccccc2)nn1Cc1cccc(F)c1	16.7%
